# Only some compounds are listed: those with a hit (about 11% of all), similar ones and a draw of the others.
# FLuc inh: Firefly luciferase inhibition profiling of diverse chemical library using quantitative high-throughput screening | 76,000 compounds, 2.5% hits | Potency, µM (top dose mostly 115 µM), most hits filed as inhibitors | Luciferin 4-monooxygenase (Photinus pyralis), P08659 | purified P. pyralis luciferase, luminescence, biochemical; further: nearly all actives have a fitted effect of over 65% in size
# Target sequence (P08659 whole entry, looked up): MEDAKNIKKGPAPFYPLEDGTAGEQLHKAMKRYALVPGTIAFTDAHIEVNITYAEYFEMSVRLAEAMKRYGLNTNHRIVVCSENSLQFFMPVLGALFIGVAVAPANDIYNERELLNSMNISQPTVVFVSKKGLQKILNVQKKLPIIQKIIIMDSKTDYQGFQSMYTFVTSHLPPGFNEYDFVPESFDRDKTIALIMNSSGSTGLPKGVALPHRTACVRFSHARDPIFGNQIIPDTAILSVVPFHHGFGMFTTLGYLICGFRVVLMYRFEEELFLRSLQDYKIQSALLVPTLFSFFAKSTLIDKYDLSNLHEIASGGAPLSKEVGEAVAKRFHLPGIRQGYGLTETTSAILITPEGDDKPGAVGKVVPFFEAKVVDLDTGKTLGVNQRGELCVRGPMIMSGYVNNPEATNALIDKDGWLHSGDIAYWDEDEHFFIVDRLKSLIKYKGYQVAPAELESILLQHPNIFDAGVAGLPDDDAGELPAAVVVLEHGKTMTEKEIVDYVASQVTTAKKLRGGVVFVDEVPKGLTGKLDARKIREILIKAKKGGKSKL
#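 Purified P. pyralis luciferase (10nM final) in 50mM Tris acetate pH 7.5, 10mM Mg acetate, 0.01% Tween-20, 0.05% BSA with 10uM D-luciferin and 10uM ATP. Compounds titrated qHTS. Luminescence imaged on CCD.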
# hNpr1 antagonist: Natriuretic polypeptide receptor (hNpr1) antagonism - Primary qHTS | 76,000 compounds, 1.6% hits | Potency, µM (highest dose often 46.3 µM), usual class: inhibitors | Atrial natriuretic peptide receptor 1 (Homo sapiens), P16066 | HEK293 hNpr1 GloSensor cGMP, ANP-stimulated luminescence; calls by dose curve; further: nearly all actives have a fitted effect of over 60% in size
#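 Compound pre-incubated 30 min at room temperature on GloSensor-loaded HEK293 cells stably carrying hNpr1 and the pGS-40F cGMP biosensor. Stimulation uses hNppA at 0.1 nM final; luminescence is taken at baseline and 20 min post-agonist.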
# HEK cytotox: Cytotoxic Profiling in HEK 293 Cell Line of Diverse Libraries Using Quantitative High-Throughput Screening; HEK 293 viability, ATP luminescence (CellTiter-Glo), 48-72 h; 94,000 compounds, 6.6% hits; Potency, µM (top dose mostly 115 µM), usual class: inhibitors; further: nearly all actives have a fitted effect of over 60% in size
#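 HEK 293 cells at 250 cells/well were exposed to compounds by pintool transfer for 48 or 72 hr at 37 degree Celsius, 5% CO2. Viability was read as ATP-coupled luminescence with CellTiter-Glo after 10 min at room temperature.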
# 3T3 cytotox: Cytotoxic Profiling in NIH 3T3 Cell Line of Diverse Libraries Using Quantitative High-Throughput Screening; Potency, µM (titrated, usually from 96.7 µM), hits mostly inhibitors; AID 1345082, 2018; NIH 3T3 viability, CellTiter-Glo ATP luminescence, 48-72 h; 94,000 compounds, 4.3% hits; further: nearly all actives have a fitted effect of over 55% in size
#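 ATP-dependent luminescence (CellTiter-Glo) served as the viability signal for NIH 3T3 cells treated with compound for 48 or 72 hr at 37 °C.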
# Hits are given with their value; - = inactive; ? = inconclusive; . = no result given; ! = not active in a repeat. Unless noted, the call rests on the fitted dose curve; in most records, active means well fitted curve in the direction sought with a large enough effect; inconclusive means small, poorly fitted or top-dose-only effect, or another doubt; inactive means no such curve, though single readings can be large; an effect the other way counts as inactive or inconclusive.
SMILES,FLuc inh,hNpr1 antagonist,HEK cytotox,3T3 cytotox
COc1ccc(-c2cnc([C@@H]3COCCN3Cc3cn(C)c4ccccc34)[nH]2)cc1,-,?,?,63µM
CC(NC(=O)c1cc(-c2ccncc2)cn1C)c1ccc(F)cc1 (stereo not given),-,-,79µM,-
O=S(=O)(N[C@H]1CO[C@H]2[C@@H]1OC[C@@H]2n1cc(CC2CCCCC2)nn1)c1cccs1,-,-,79µM,?
CCn1ccc(C(=O)N2c3ccccc3CC2c2nc(C(C)C)no2)n1 (stereo not given),40µM,-,?,-
CC#CCn1cc2c3c(cccc31)[C@H](CC(C)C)N[C@H](C(=O)NCc1cccs1)C2,-,-,70.8µM,?
CN1CCCCCC(O)c2cc(C(=O)NC3CCN(Cc4ccccc4)CC3)ccc21 (stereo not given),-,?,11µM,?
O=C(c1ccccc1)N1CCCC(C(=O)N2CCCC(c3nc4ccncc4[nH]3)C2)C1 (stereo not given),.,.,-,-
Cc1oc(C(O)c2ccccc2)nc1C(=O)NCc1ccco1 (stereo not given),-,-,?,?
CC1CCN(CC2CCCCCN2C(=O)Nc2ccc3c(c2)OCCO3)CC1 (stereo not given),15.8µM,-,?,-
COCCN1CCCCCC(O)c2cc(C(=O)NCc3ccc(N4CCC(C)CC4)cc3)ccc21 (stereo not given),?,-,?,28µM
O=C1CC2(CCN(Cc3ccsc3)CC2)Oc2ccccc2N1c1ccccc1,-,-,?,?
COc1cccc(C(=O)N2CCC(n3cc(-c4nc(-c5ccccc5)no4)nn3)CC2)c1,?,?,45µM,?
CN(C)CCNC(=O)c1nc2nc(-c3ccccc3)c(-c3ccncc3)cc2n1C,-,-,?,100µM
COc1ccc(-c2cc(C(=O)NCc3cccc(Cl)c3)c3cnn(C)c3n2)cc1,.,.,-,?
COc1cccc(C(=O)N2CCC(C(=O)N3CCC(c4nc5ncccc5[nH]4)C3)CC2)c1 (stereo not given),.,.,-,-
O=C(Cc1c[nH]c2ncc(-c3cccc(OC(F)(F)F)c3)cc12)NCc1cccnc1,?,?,70.8µM,44.7µM
CCCc1nnc(C[C@@H]2C[C@@H](C(C)C)[C@H](CN3CCN(C(C)=O)CC3)C=C2C)o1,-,-,100µM,-
COc1cccc(Nc2ncc3c(n2)C(C)(C(=O)NCCc2ccccn2)CC3)c1 (stereo not given),-,-,100µM,?
CCCN(C)c1nccnc1OC1CCN(C(=O)c2ccc(OC)nc2OC)C1 (stereo not given),22µM,-,?,-
CCO[C@H]1CN(C(=O)CCc2nc3c(C)c(C)ccc3[nH]2)C[C@@H]1O,-,-,-,-
CC(=O)NC1(C)CCN(Cc2ccc(-c3ccc4ccccc4c3)cc2)C1 (stereo not given),?,16µM,28µM,25µM
C=CCCC(=O)N1[C@@H](c2ccccc2)[C@@H](C(=O)OCC)C[C@]12CCCCNC2=O,.,.,-,?
N#Cc1cccc(C(=O)NC2CCN(c3cc(-c4ccc(F)cc4)[nH]n3)C2)c1 (stereo not given),-,-,45µM,?
COc1cccc(Nc2ccc3c(n2)C(C)(C(=O)NC2CCC2)CN(C)C3)c1 (stereo not given),-,-,?,?
COc1cccc(S(=O)(=O)N2CCC3(CC2)C(OC)CN3c2cccc(F)c2)c1 (stereo not given),-,-,-,-
SMILES,FLuc inh,hNpr1 antagonist,HEK cytotox,3T3 cytotox
C=CCNC(=O)N1C[C@@H](C(=O)OCC)[C@@H]2Oc3c(C)cccc3[C@@H]21,.,.,-,?
COc1ccc(C2Cn3cnc(C(=O)N4CCC(C(=O)Nc5ccccc5F)CC4)c3CO2)cc1 (stereo not given),?,-,-,-
CCN1c2cc(C(=O)NCc3cccc(C)c3)ccc2C(=O)N2CCCCCC21 (stereo not given),-,-,?,?
COc1ccc(-c2noc(Nc3cc(OC)c(OC)c(OC)c3)n2)cc1OC,-,-,22µM,?
Oc1ccccc1CN1CCOC[C@H]1c1ncc(-c2ccccc2)[nH]1,-,-,?,100µM
CCOCCNc1ncnc2c1CN(c1cccc(C)c1)C(=O)CN2C,.,.,-,-
O=C(Nc1ccc(Cl)cc1Cl)c1cc2cccnn2n1,0.316µM,2.24µM,?,?
Cc1nnc2ccc(N3CCCN(C(=O)c4ccccc4Cl)CC3)nn12,.,.,-,-
CCCc1nnc(C[C@@H]2C[C@@H](C(C)C)[C@H](CN3CCN(c4ncccn4)CC3)C=C2C)o1,-,-,40µM,?
O=C(NCCNC(=O)c1ccc(-c2cccc(C(F)(F)F)c2)cc1)NC1CCCC1,.,.,-,-
CCn1cc(-c2ccc(C)cc2)cc1C(=O)N1CCCN(C)CC1,-,-,79µM,?
COc1ncccc1-c1cc(C(=O)N2CCCC(OC)C2)c2c(c1)ncn2C (stereo not given),-,-,-,89.1µM
O=C(c1ccc(Cl)nc1)N1CCN(c2ccc3nnc(C4CC4)n3n2)CC1,.,.,-,-
O=C(c1cccc(Cl)c1)N1CCc2nc(-c3ccc(Cl)cc3)nc(-c3ccccc3)c2C1,?,-,?,?
c1ccc(Nc2cc3c(cn2)NCCN(Cc2ccc4[nH]ccc4c2)C3)cc1,-,-,56µM,?
Cc1ccc(OCc2nc(C3CN(C(=O)C4(c5ccccc5)CC4)C3)no2)cc1,-,-,?,?
COc1ccc(F)cc1-c1cccc(C(=O)NCC(=O)NCc2ccc3c(c2)OCO3)c1,.,.,50µM,?
CCC(CC)C(=O)N1CCC2(CC1)CC(N(Cc1ccc(F)cc1)C1CC1)CCO2 (stereo not given),-,-,40µM,?
O=C(NC[C@H]1COCc2nc3cc(F)ccc3n21)c1ccc(Cl)cc1,-,-,70.8µM,?
COc1ccc(-c2ccc3ncc(Nc4ccc(C(N)=O)cc4)n3n2)cc1OC,-,-,?,18µM
O=C1CC(c2noc(-c3ccc(-c4ccccc4)cc3)n2)CN1c1ccc(F)cc1 (stereo not given),-,-,-,-
O=C(Cc1ccccc1)NCC1CN(Cc2ccc3[nH]ccc3c2)CC12CN(c1ccccc1)C2 (stereo not given),-,-,40µM,22µM
Cc1ccccc1C(=O)N1CCC(C(=O)N2CCC3(CC2)CC(=O)Nc2ccccc2O3)CC1,.,.,?,-
CN(C)c1cccc(C(=O)NCC2CCN(c3cc(-c4ccc(F)cc4)[nH]n3)CC2)c1,?,-,?,?
CCOC(=O)c1ccc(Nc2nc(-c3ccccc3)no2)cc1,?,-,?,?
SMILES,FLuc inh,hNpr1 antagonist,HEK cytotox,3T3 cytotox
CC(C)(C)c1ccc(-c2cc(C[C@H]3CNCC[C@H]3CC(=O)N3CCC(Cc4ccccc4)CC3)no2)cc1,-,-,-,-
Cc1cc(C)cc(-c2ccc(CN3CCCC(NC(=O)c4ccc(Cl)nc4)C3)cc2)c1 (stereo not given),.,.,?,-
Cc1ccc(CN2CCOC[C@H]2c2ncc(C(C)(C)C)[nH]2)cc1,-,-,112µM,100µM
Fc1ccc(-c2cnc([C@@H]3COCCN3Cc3ccncc3)[nH]2)cc1,-,-,-,?
O=C(NCc1ccccc1)C1CCN(Cc2ccccc2-c2cccnc2)CC1,.,.,-,-
COCCNc1cc(-c2ccc(Cl)cc2)nc2c(C)noc12,-,-,?,?

# Compound activity (PubChem)
